ERK EGF block: EGF-driven ERK pathway inhibition; HEK293-V1b, EGF-stimulated phospho-ERK AlphaScreen; Potency, µM (titrated, usually from 11.5 µM), inactives show top-dose activity change, negative = inhibition, hits mostly inhibitors; 130,000 tested, 0.41% active; AID 1454; active = well fitted inhibition curve with a large enough effect;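 also: plate controls were stimulated vehicle wells for no effect and unstimulated vehicle basal for full effect; nearly all actives have a fitted effect of over 55% in size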
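In this qHTS, HEK293 cells with stable type-1 vasopressin (V1b) receptor were exposed to compound at 37C for 30 min, stimulated 5 min with EGF at 25 nM, lysed, and probed for phospho-ERK by AlphaScreen.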
Numbers without * were called inactive; [ ] = dose if it differs, or a comment. The full list was thinned out, with hits kept by preference. Potency is read from the fitted curve at half-maximal effect.

What do the screens show for `OC[C@H]1O[C@@H](O[C@@H]2[C@@H](CO)O[C@](O)(CO)[C@H]2O)[C@H](O)[C@@H](O)[C@H]1O`?
ERK EGF block: -2%

What do the screens show for `Nc1ccc(O)c2c1C(=O)c1ccccc1C2=O`?
ERK EGF block: 29%

Results for O=C(NCC1CCCO1)/C(=C\c1ccco1)NC(=O)c1ccc(Cl)cc1 (stereo not given) ?
ERK EGF block: 8%

Results for Cc1ccc(C)c(NC(=O)COC(=O)c2cccc3c2C(=O)c2ccccc2C3=O)c1 ?
ERK EGF block: -3%

What do the screens show for `C[C@@H]1CCC2C(C)(C)C3CC21CC[C@@]3(C)O` (stereo not given in full)?
ERK EGF block: -14%

How did CS(=O)(=O)c1ccc([C@H](O)[C@H](CF)NC(=O)C(Cl)Cl)cc1 do in these assays?
ERK EGF block: -12%[25.7 µM]

What do the screens show for `CN(C)S(=O)(=O)c1ccc(-c2csc(N/N=C/c3ccc(O)cc3)n2)cc1`?
ERK EGF block: 11µM*

What do the screens show for `COc1cc2c(cc1OC)C(c1ccc(N)cc1)=NNC(=O)C2`?
ERK EGF block: -11%

Results for COCCNC(=O)c1cnn2c(C(F)F)cc(-c3ccc(C)cc3)nc12 ?
ERK EGF block: -12%

How did N#C/C(=C\C1=C(N2CCOCC2)C(=C/c2cccc([N+](=O)[O-])c2)/CC1)C(=O)Nc1ccccc1F do in these assays?
ERK EGF block: 3.5µM*

Results for CCCN1C=CC(=CC=C(C#N)C#N)C=C1 ?
ERK EGF block: 28%[57.5 µM]

What do the screens show for `CCN(CC)CCCNC(=O)/C=C/C(=O)O`?
ERK EGF block: 4%[57.5 µM]

What do the screens show for `O=[N+]([O-])c1cccc(-c2ccc(C(=S)N3CCN(c4ccccc4)CC3)o2)c1`?
ERK EGF block: 25µM*

What do the screens show for `CCN(CC)CCCNC(=O)c1cc2c(Cl)nc3ccccc3c2s1`?
ERK EGF block: -11%

Results for CN(C)CCCNc1ncnc2scc(-c3ccccc3)c12 ?
ERK EGF block: 3%

What do the screens show for `CCC(C)CCCCC(=O)NC(CCN)C(=O)NC(C(=O)NC(CCN)C(=O)NC1CCNC(=O)C(C(C)O)NC(=O)C(CCN)NC(=O)C(CCN)NC(=O)C(CC(C)C)NC(=O)C(Cc2ccccc2)NC(=O)C(CCN)NC1=O)C(C)O` (stereo not given)?
ERK EGF block: 14%

Results for NS(=O)(=O)c1ccc(NC(=S)N2CCN(c3cccc(Cl)c3)CC2)cc1 ?
ERK EGF block: -3%

Results for CCc1ccc(/C=C2\Oc3cc(OS(C)(=O)=O)ccc3C2=O)cc1 ?
ERK EGF block: 4%

How did COc1ccc2c(c1)C(=O)[C@H](OC(=O)NS(=O)(=O)c1ccc(C)cc1)[C@@H](c1ccc(OC)c(Br)c1)O2 do in these assays?
ERK EGF block: 1%

What do the screens show for `C=CCCCCCCCCCCC/C=C/C(O)COC(C)=O` (stereo not given)?
ERK EGF block: 26%

What do the screens show for `O=C(Nc1ccc([N+](=O)[O-])cc1Cl)c1cc(Cl)ccc1O`?
ERK EGF block: -10%

How did COC(=O)[C@@H](NC(=O)O[C@@H]1C(=O)c2cc(OC)ccc2O[C@H]1c1ccc(OC)c(Br)c1)C(C)C do in these assays?
ERK EGF block: -6%

What do the screens show for `Cc1cc([C@](C)(N)C(=O)O)ccc1P(=O)(O)O`?
ERK EGF block: -8%

What do the screens show for `Cc1nn(-c2ccc(F)cc2)c(Cl)c1/C=C1\C(=O)Nc2ccccc21`?
ERK EGF block: 28µM*

How did Cc1cc2nc(SCC(=O)Nc3ccccc3C(=O)O)[nH]c2cc1C do in these assays?
ERK EGF block: 3%

What do the screens show for `O=C(NC1=NCCS1)c1ccc(Cl)c(S(=O)(=O)N2CCc3ccccc32)c1`?
ERK EGF block: -11%[57.5 µM]

How did CNC1C(O)C2OC3OC(C)CC(=O)[C@@]3(O)O[C@H]2[C@H](NC)C1O (stereo not given in full) do in these assays?
ERK EGF block: 6%

How did Cc1ccc2c(c1)c(C)c(C)n2CC(O)CN1CCOCC1 (stereo not given) do in these assays?
ERK EGF block: -2%

What do the screens show for `Cc1ccc(S(=O)(=O)N/N=C/c2cccn2-c2ccc(Cl)cc2)cc1`?
ERK EGF block: 2%[57.5 µM]

What do the screens show for `N[C@H](CC(=O)O)C(=O)O`?
ERK EGF block: 3%

What do the screens show for `Cc1nn(C)cc1CN1CCCC(C(=O)c2ccc(-c3ccccc3)cc2)C1` (stereo not given)?
ERK EGF block: -12%

How did C#C[C@]1(O)CCC2C3CCC4=Cc5oncc5C[C@@]4(C)C3CC[C@@]21C (stereo not given in full) do in these assays?
ERK EGF block: -12%

What do the screens show for `CCN(CC)c1ccc(/C=N/N=C(c2ccccc2)c2ccccc2)c(O)c1`?
ERK EGF block: 3%

What do the screens show for `CC1(C)C[C@](C)(C(=O)c2ccccc2)C=C1c1ccccc1`?
ERK EGF block: 2%

How did O=C(NC1CCCC1)C(=O)N(Cc1cccnc1)C(C(=O)NCC1CCCO1)c1ccco1 (stereo not given) do in these assays?
ERK EGF block: -4%

Results for O=C1/C(=C/c2ccncc2)N=C2CCCCCN12 ?
ERK EGF block: -10%[57.5 µM]

How did COc1ccccc1NC(=O)C(=O)N1CCCC1 do in these assays?
ERK EGF block: -10%

Results for C[n+]1c(/C=C/c2ccc3c(c2)OCO3)ccc2ccccc21 ?
ERK EGF block: -2%

What do the screens show for `O=C(/C=C/c1ccccc1)NC(=S)Nc1ccc(CN2CCOCC2)cc1`?
ERK EGF block: -3%

How did COc1cc(/C=C2/C(=O)c3cccc([N+](=O)[O-])c3C2=O)c(Br)cc1O do in these assays?
ERK EGF block: 28µM*

What do the screens show for `Cc1nc(-c2ccc(S(=O)(=O)Nc3cc(S(=O)(=O)N(C)C)ccc3C)s2)cs1`?
ERK EGF block: 1%[57.5 µM]

Results for O=C(NC(=S)NN1CCCCC1c1cccnc1)c1ccc(Br)cc1 (stereo not given) ?
ERK EGF block: 14µM*

What do the screens show for `Cc1cc(C)nc(NS(=O)(=O)c2ccc(NC(=O)c3ccc4c(c3)OCCO4)cc2)n1`?
ERK EGF block: -5%

How did CCN1C(=O)/C(=C/C2=Cc3ccccc3OC2C)SC1=S (stereo not given) do in these assays?
ERK EGF block: 16µM*

What do the screens show for `O=C1C(NS(=O)(=O)c2cccs2)=C(N2CCN(Cc3ccccc3)CC2)C(=O)c2ccccc21`?
ERK EGF block: 16µM*

What do the screens show for `CCOc1ccc(/C(O)=C2/C(=O)C(=O)N(c3ncccn3)C2c2ccc(C)cc2)cc1` (stereo not given)?
ERK EGF block: -4%[57.5 µM]

Results for O=S(=O)(c1ccccc1)N1CCC2(CC1)CN(C(c1ccccc1)c1ccccc1)C2 ?
ERK EGF block: -3%

Results for COc1ccc(OCC(Cn2cnc3ccccc32)OC(C)=O)cc1 (stereo not given) ?
ERK EGF block: -3%

How did O=C1c2cccc3cccc(c23)C(=O)N1CCN1CCN(CC(O)COc2ccc3ccccc3c2)CC1 (stereo not given) do in these assays?
ERK EGF block: 1%

How did CCCCC(O)(CCCC)C(=O)NN(C(=O)c1cccnc1Cl)c1ccccc1 do in these assays?
ERK EGF block: -12%[57.5 µM]

What do the screens show for `C=CCC1(O)CCOc2ccccc21` (stereo not given)?
ERK EGF block: -6%

How did CC1=NN(c2ccccc2)C(=O)/C1=C\C=C1/N(C)c2ccccc2C1(C)C do in these assays?
ERK EGF block: 13µM*

What do the screens show for `Cc1cccc(NC2=C/C(=N/S(=O)(=O)c3cccs3)c3ccccc3C2=O)c1`?
ERK EGF block: 8%

Results for CC1=C(C)C(C)=C(C#N)C(=C(C#N)C#N)N1 ?
ERK EGF block: -2%[57.5 µM]

What do the screens show for `C=CCC(C)(O)c1ccc(OC)cc1` (stereo not given)?
ERK EGF block: -11%

How did O=S(=O)(c1cccc(NC(=S)N2CCN(c3cccc(Cl)c3)CC2)c1)C(F)F do in these assays?
ERK EGF block: 25µM*

How did CC(C)=CCn1cnc2c1C(NOCc1ccccc1)=NCN2 do in these assays?
ERK EGF block: 2%

From PubChem BioAssay
